The source of these data is PubChem BioAssay (NCI).

The nature of experiment [1]: NCI Yeast Anticancer Drug Screen. Data for the rad50 strain (AID 155).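 Further: 0% = growth of vehicle-only cultures of the same strain.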 The conditions noted are these: S. cerevisiae rad50 strain growth inhibition, hits give high values. The method in brief: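 Inhibition values express reduced yeast growth in compound-treated cultures relative to vehicle-treated controls.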
A short description of experiment [2]: NCI Yeast Anticancer Drug Screen. Data for the mec2-1 strain (AID 157). The conditions noted are these: S. cerevisiae mec2-1 strain, hits give high values. The method in brief: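 Each compound was tested on mec2-1 yeast, a strain altered in DNA damage repair or cell cycle control. Growth inhibition is reported relative to vehicle.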
The nature of experiment [3]: NCI Yeast Anticancer Drug Screen. Data for the sgs1 mgt1 strain (AID 161).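 Further: 0% = growth of cultures given vehicle only.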 The conditions noted are these: S. cerevisiae sgs1 mgt1 strain, hits give high values. The method in brief:
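Inhibition of yeast growth, normalised to vehicle-treated controls, is reported for a strain bearing genetic alterations in DNA damage repair.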

A short description of experiment [4]: NCI Yeast Anticancer Drug Screen. Data for the cln2 rad14 strain (AID 165).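 Further: 0% = growth equal to vehicle treated cultures.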 As to conditions: S. cerevisiae cln2 rad14 strain, hits give high values. The method in brief: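 Test compounds were added to cln2 rad14 yeast cultures; inhibition of growth was then determined by comparison with vehicle treatment.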
Experiment [5] is described as follows: NCI Yeast Anticancer Drug Screen. Data for the bub3 strain (AID 167). The conditions noted are these: S. cerevisiae bub3 mutant strain, hits give high values. The method in brief:
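Steps: expose the mutant yeast strain to compound; grow alongside vehicle-treated cultures; measure growth; express inhibition against the vehicle cultures.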

The nature of experiment [6]: NCI Yeast Anticancer Drug Screen. Data for the mlh1 rad18 strain (AID 175). As to conditions: S. cerevisiae mlh1 rad18 strain growth inhibition, hits give high values. The method in brief:
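Inhibition values reflect reduced growth of mutant yeast versus vehicle-treated controls following compound exposure; the mutations affect DNA damage repair.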

[7] abbreviates: at 5.0 µM (retest, dose inferred, filed as 0.5).
Where [8] appears, read: at 50.0 µM (retest, dose inferred, filed as 5.0).

Molecules are shown by their SMILES. About 79,000 compounds went through this panel and 15% of them were active in at least one assay; those are over-represented in the sample as a whole. Values without a mark were called inactive. The source made the active and inactive calls. No stated cut-off is given here; in the data, active means growth inhibition above about 70%; inactive means the rest.

For the compound `O=C(Oc1cccc2cccnc12)c1cccnc1`, the growth inhibition in experiment [1] (setting [7]) is 93% (active); in experiment [1] (setting [8]), 98% (active); in experiment [1] (at 50.0 µM), 93.5% (active); in experiment [2] (setting [7]), 58%; in experiment [2] (setting [8]), 99% (active); in experiment [2] (at 50.0 µM), 99.2% (active). Moreover, the growth inhibition is 89% (active) in experiment [3] (setting [7]); 99% (active) in experiment [3] (setting [8]); 98% (active) in experiment [3] (at 50.0 µM); 43% in experiment [4] (setting [7]); 94% (active) in experiment [4] (setting [8]); 92.2% (active) in experiment [4] (at 50.0 µM). Besides, the growth inhibition is 97% (active) in experiment [5] (setting [7]); 98% (active) in experiment [5] (setting [8]); 97.8% (active) in experiment [5] (at 50.0 µM); 82% (active) in experiment [6] (setting [7]); 98% (active) in experiment [6] (setting [8]); 97.5% (active) in experiment [6] (at 50.0 µM).
In the case of `COc1ccccc1/C=C1\SC(=S)N(/C=C2\C(=O)Oc3ccccc3C2=O)C1=O`, the growth inhibition in experiment [1] (setting [7]) is 1%; in experiment [1] (setting [8]), 12%; in experiment [1] (at 50.0 µM), 30.9%; in experiment [2] (setting [7]), -3%; in experiment [2] (setting [8]), 27%; in experiment [2] (at 50.0 µM), 18.6%. Further, the growth inhibition is 8% in experiment [3] (setting [7]); 12% in experiment [3] (setting [8]); 54.2% in experiment [3] (at 50.0 µM); -8% in experiment [4] (setting [7]); 17% in experiment [4] (setting [8]); 58.9% in experiment [4] (at 50.0 µM). Further, the growth inhibition in experiment [5] (setting [7]) is 20%; in experiment [5] (setting [8]), 38%; in experiment [5] (at 50.0 µM), 32.2%; in experiment [6] (setting [7]) it was -16%; in experiment [6] (setting [8]) it was 14%; in experiment [6] (at 50.0 µM), 53.7%.
For the compound `CCCC(Sc1ccccc1)c1ccccc1NC(C)=O` (stereo not given), the growth inhibition was 1% in experiment [1] (setting [7]); 31% in experiment [1] (setting [8]); 85.5% (active) in experiment [1] (at 50.0 µM); 0% in experiment [2] (setting [7]); 8% in experiment [2] (setting [8]); 58.9% in experiment [2] (at 50.0 µM). The growth inhibition in experiment [3] (setting [7]) is 1%; in experiment [3] (setting [8]), 26%; in experiment [3] (at 50.0 µM), 89.9% (active); in experiment [4] (setting [7]) it was 6%; in experiment [4] (setting [8]), 33%; in experiment [4] (at 50.0 µM), 37%. The growth inhibition in experiment [5] (setting [7]) is 6%; in experiment [5] (setting [8]) it was 41%; in experiment [5] (at 50.0 µM), 45.6%; in experiment [6] (setting [7]) it was 2%; in experiment [6] (setting [8]), 15%; in experiment [6] (at 50.0 µM), 67.5%.
Turning to `Cc1c2ccncc2c(C)c2c1sc1ccccc12`, the growth inhibition is 83% (active) in experiment [1] (setting [7]); 94% (active) in experiment [1] (setting [8]); 89.5% (active) in experiment [1] (at 50.0 µM); 38% in experiment [2] (setting [7]); 96% (active) in experiment [2] (setting [8]); 90% (active) in experiment [2] (at 50.0 µM). Besides, the growth inhibition in experiment [3] (setting [7]) was 43%; in experiment [3] (setting [8]), 94% (active); in experiment [3] (at 50.0 µM), 88.8% (active); in experiment [4] (setting [7]), 32%; in experiment [4] (setting [8]) it was 95% (active); in experiment [4] (at 50.0 µM), 88.8% (active). Besides, the growth inhibition is 55% in experiment [5] (setting [7]); 95% (active) in experiment [5] (setting [8]); 84.5% (active) in experiment [5] (at 50.0 µM); 77% (active) in experiment [6] (setting [7]); 91% (active) in experiment [6] (setting [8]); 83.3% (active) in experiment [6] (at 50.0 µM).
On to `CC(O)c1c2ccccc2cc2ccccc12` (stereo not given), for which the growth inhibition in experiment [1] (setting [7]) was -17%; in experiment [1] (setting [8]), 72% (active); in experiment [1] (at 50.0 µM) it was 84.4% (active); in experiment [2] (setting [7]), -7%; in experiment [2] (setting [8]), 58%; in experiment [2] (at 50.0 µM) it was 39.3%. Further, the growth inhibition in experiment [3] (setting [7]) was 1%; in experiment [3] (setting [8]), 72% (active); in experiment [3] (at 50.0 µM), 37.6%; in experiment [4] (setting [7]) it was -32%; in experiment [4] (setting [8]), 50%; in experiment [4] (at 50.0 µM), 16.8%. In addition, the growth inhibition is -1% in experiment [5] (setting [7]); 81% (active) in experiment [5] (setting [8]); 50.5% in experiment [5] (at 50.0 µM); -13% in experiment [6] (setting [7]); 85% (active) in experiment [6] (setting [8]); 78.8% (active) in experiment [6] (at 50.0 µM).
`CC(=O)Nc1ccc(C#N)c2ccccc12`: the growth inhibition in experiment [1] (setting [7]) is 43%; in experiment [1] (setting [8]) it was 33%; in experiment [1] (at 50.0 µM) it was 40.4%; in experiment [2] (setting [7]), 42%; in experiment [2] (setting [8]), 33%; in experiment [2] (at 50.0 µM) it was 35.8%. Further, the growth inhibition in experiment [3] (setting [7]) was 0%; in experiment [3] (setting [8]), 29%; in experiment [3] (at 50.0 µM) it was 23.1%; in experiment [4] (setting [7]), 41%; in experiment [4] (setting [8]) it was 34%; in experiment [4] (at 50.0 µM), 7.4%. The growth inhibition is 21% in experiment [5] (setting [7]); 44% in experiment [5] (setting [8]); 40.8% in experiment [5] (at 50.0 µM); 35% in experiment [6] (setting [7]); 35% in experiment [6] (setting [8]); 19.4% in experiment [6] (at 50.0 µM).
In the case of `CCCCN(CCCC)CCC(=O)c1ccc2c(ccc3ccccc32)c1`, the growth inhibition in experiment [1] (setting [7]) is 19%; in experiment [1] (setting [8]), 99% (active); in experiment [1] (at 50.0 µM), 96.3% (active); in experiment [2] (setting [7]), 7%; in experiment [2] (setting [8]), 99% (active); in experiment [2] (at 50.0 µM), 95.5% (active). The growth inhibition in experiment [3] (setting [7]) was 20%; in experiment [3] (setting [8]), 99% (active); in experiment [3] (at 50.0 µM) it was 98.8% (active); in experiment [4] (setting [7]), 21%; in experiment [4] (setting [8]), 99% (active); in experiment [4] (at 50.0 µM) it was 87% (active). Also, the growth inhibition in experiment [5] (setting [7]) is 47%; in experiment [5] (setting [8]) it was 98% (active); in experiment [5] (at 50.0 µM), 99% (active); in experiment [6] (setting [7]), 12%; in experiment [6] (setting [8]) it was 99% (active); in experiment [6] (at 50.0 µM), 98.8% (active).
In the case of `CCOC(=O)C(Cc1cn(S(=O)(=O)c2ccccc2)c2ccccc12)(NC(C)=O)C(=O)OCC`, the growth inhibition in experiment [1] (setting [7]) is -2%; in experiment [1] (setting [8]), 17%; in experiment [1] (at 50.0 µM) it was 61.8%; in experiment [2] (setting [7]), -11%; in experiment [2] (setting [8]) it was 14%; in experiment [2] (at 50.0 µM), 17.3%. Also, the growth inhibition in experiment [3] (setting [7]) is 8%; in experiment [3] (setting [8]), 30%; in experiment [3] (at 50.0 µM), 70% (active); in experiment [4] (setting [7]), 15%; in experiment [4] (setting [8]), 33%; in experiment [4] (at 50.0 µM) it was -3.35%. In addition, the growth inhibition in experiment [5] (setting [7]) is -9%; in experiment [5] (setting [8]), 21%; in experiment [5] (at 50.0 µM), 67.7%; in experiment [6] (setting [7]), 5%; in experiment [6] (setting [8]), 35%; in experiment [6] (at 50.0 µM) it was 75.5% (active).
For the compound `CC1/C=C/C=C/CC/C=C/C=C/C=C/C=C/C(OC2OC(C)C(O)C(N)C2O)CC2OC(CC(O)C(O)CCC(O)CC(O)CC(O)CC(=O)OC(C)C(C)C1O)CC(O)C2C(=O)O` (stereo not given), the growth inhibition in experiment [1] (setting [7]) was 98% (active); in experiment [1] (setting [8]), 100% (active); in experiment [1] (at 50.0 µM) it was 99.3% (active); in experiment [2] (setting [7]), 96% (active); in experiment [2] (setting [8]), 100% (active); in experiment [2] (at 50.0 µM), 99.3% (active). Further, the growth inhibition in experiment [3] (setting [7]) is 56%; in experiment [3] (setting [8]), 100% (active); in experiment [3] (at 50.0 µM), 99.2% (active); in experiment [4] (setting [7]), 93% (active); in experiment [4] (setting [8]), 100% (active); in experiment [4] (at 50.0 µM), 99.1% (active). Moreover, the growth inhibition in experiment [5] (setting [7]) is 99% (active); in experiment [5] (setting [8]), 100% (active); in experiment [5] (at 50.0 µM), 99.2% (active); in experiment [6] (setting [7]), 97% (active); in experiment [6] (setting [8]), 99% (active); in experiment [6] (at 50.0 µM) it was 98.5% (active).
`COc1ccc2cc(C3CCCC3(C)CC(=O)O)ccc2c1` (stereo not given): the growth inhibition was 7% in experiment [1] (setting [7]); 11% in experiment [1] (setting [8]); 57.2% in experiment [1] (at 50.0 µM); 11% in experiment [2] (setting [7]); 10% in experiment [2] (setting [8]); 39.9% in experiment [2] (at 50.0 µM). Besides, the growth inhibition in experiment [3] (setting [7]) was 4%; in experiment [3] (setting [8]) it was 8%; in experiment [3] (at 50.0 µM) it was 62.1%; in experiment [4] (setting [7]), 3%; in experiment [4] (setting [8]) it was 7%; in experiment [4] (at 50.0 µM), 11.1%. The growth inhibition in experiment [5] (setting [7]) is 2%; in experiment [5] (setting [8]) it was 2%; in experiment [5] (at 50.0 µM) it was 3.85%; in experiment [6] (setting [7]) it was 1%; in experiment [6] (setting [8]) it was 9%; in experiment [6] (at 50.0 µM) it was 64.5%.
